Reference: PubChem BioAssay (NCI)
This is part of a sample that, as a whole, favours compounds with a hit. Of some 83,000 tested, about 20% had one in any assay.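 Assay: single dose, 48 h. Readout: percent growth (0 = no net growth; negative = cell death). Active: <10.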 Calls of active or inactive are those of the source.

Tests used:
Experiment in all cases: NCI-60 one-dose screen, 48 h (100 = growth as untreated, 0 = no growth, -100 = all killed)
Details in all cases: 10 µM unless noted
NCI-H23 lung = tested on: NCI-H23 lung
NCI-H226 lung = tested on: NCI-H226 lung
NCI-H322M lung = tested on: NCI-H322M lung
HOP-62 NSCLC = tested on: HOP-62 NSCLC
NCI-H460 lung = tested on: NCI-H460 lung
A549/ATCC NSCLC = tested on: A549/ATCC NSCLC
786-0 renal = tested on: 786-0 renal
COLO 205 colon = tested on: COLO 205 colon
DU-145 prostate = tested on: DU-145 prostate
K-562 leukemia = tested on: K-562 leukemia
MALME-3M melanoma = tested on: MALME-3M melanoma
MDA-MB-231 breast = tested on: MDA-MB-231 breast
RXF 393 renal = tested on: RXF 393 renal
SF-268 CNS = tested on: SF-268 CNS
SF-295 CNS = tested on: SF-295 CNS
SF-539 CNS = tested on: SF-539 CNS
UACC-257 melanoma = tested on: UACC-257 melanoma
M14 melanoma = tested on: M14 melanoma
NCI-H522 lung = tested on: NCI-H522 lung

Measured: growth

CCOC(=O)Nc1ccc2nc(Sc3ccc(Cl)cc3)sc2c1
inactive: NCI-H23 lung 54.2% | NCI-H226 lung 58.8% | NCI-H322M lung 44.6% | HOP-62 NSCLC 35.1% | NCI-H460 lung 25% | A549/ATCC NSCLC 42.5% | 786-0 renal 49.5% | DU-145 prostate 35.8% | K-562 leukemia 21% | MALME-3M melanoma 42% | MDA-MB-231 breast 43.4% | RXF 393 renal 36.8% | SF-268 CNS 54.4% | SF-295 CNS 29.1% | UACC-257 melanoma 57.3% | M14 melanoma 30%
active: COLO 205 colon -26.4% | SF-539 CNS 5.63%

ClCc1c(Cl)c(Cl)c(Cl)c(CCl)c1Cl
active: HOP-62 NSCLC -28.8% | COLO 205 colon -87.4% | K-562 leukemia -20.8% | MALME-3M melanoma -40.3% | RXF 393 renal -75.9%
inactive: NCI-H23 lung 82.8% | NCI-H226 lung 35% | NCI-H322M lung 94% | NCI-H460 lung 73.8% | A549/ATCC NSCLC 94.9% | 786-0 renal 76.3% | DU-145 prostate 14.8% | MDA-MB-231 breast 47.8% | SF-268 CNS 33.5% | SF-295 CNS 97.5% | SF-539 CNS 97.6% | UACC-257 melanoma 19.9% | M14 melanoma 35.5%

CCCCCCCC/C=C/CCCCCCCC1=NC(C)(C)CN1C(C)C
inactive: NCI-H226 lung 61.4% | NCI-H322M lung 76.8% | A549/ATCC NSCLC 15.7% | DU-145 prostate 21.9% | UACC-257 melanoma 11.1%
active: NCI-H23 lung -2.44% | HOP-62 NSCLC -79.6% | NCI-H460 lung -45.9% | NCI-H522 lung -57.6% | COLO 205 colon -67.3% | K-562 leukemia -54.5% | MALME-3M melanoma -19.5% | MDA-MB-231 breast -9.32% | RXF 393 renal -68.1% | SF-268 CNS 4.16% | SF-295 CNS 6.07% | SF-539 CNS 8.28% | M14 melanoma -75.3%

NC(=O)N/N=C\c1ccc([N+](=O)[O-])o1
inactive: NCI-H23 lung 99.6% | NCI-H226 lung 101% | NCI-H322M lung 117% | HOP-62 NSCLC 96.7% | NCI-H460 lung 105% | A549/ATCC NSCLC 97.1% | 786-0 renal 107% | COLO 205 colon 117% | DU-145 prostate 105% | K-562 leukemia 101% | MALME-3M melanoma 73% | MDA-MB-231 breast 122% | RXF 393 renal 123% | SF-268 CNS 102% | SF-295 CNS 97.7% | SF-539 CNS 102% | UACC-257 melanoma 91.9% | M14 melanoma 112%

Cc1ccccc1Nc1n[nH]c(Cc2ccccc2)n1
inactive: NCI-H23 lung 102% | NCI-H226 lung 100% | NCI-H322M lung 99.1% | HOP-62 NSCLC 94.6% | NCI-H460 lung 108% | A549/ATCC NSCLC 100% | 786-0 renal 105% | COLO 205 colon 122% | DU-145 prostate 103% | K-562 leukemia 72% | MALME-3M melanoma 101% | MDA-MB-231 breast 110% | RXF 393 renal 108% | SF-268 CNS 101% | SF-295 CNS 103% | SF-539 CNS 107% | UACC-257 melanoma 92.7% | M14 melanoma 106%

COc1ccc(C(=O)OC2C(OC3C(O)COC(O[C@H]4C[C@H]5[C@@H]6CC=C7C[C@@H](O)CC[C@]7(C)[C@H]6CC[C@]5(C)[C@H]4[C@H](C)C(=O)CCC(C)C)C3OC(=O)C(C)C)OCC(O)C2O)cc1 (stereo not given in full)
active: HOP-62 NSCLC -14.2% | NCI-H460 lung 0.329% | 786-0 renal -1.64% | COLO 205 colon -47.9% | K-562 leukemia -29.8% | MALME-3M melanoma 6.67% | RXF 393 renal -59.4% | SF-268 CNS -9.13% | SF-295 CNS -60.5% | SF-539 CNS -66.2% | UACC-257 melanoma -50% | M14 melanoma -61.4%
inactive: NCI-H23 lung 43.1% | NCI-H226 lung 10.9% | NCI-H322M lung 58.6% | A549/ATCC NSCLC 16.1% | DU-145 prostate 38.4% | MDA-MB-231 breast 36.5%

O=[N+]([O-])c1ccc(N/N=C\c2ccc(O)cc2O)nc1
inactive: NCI-H23 lung 44.9% | NCI-H226 lung 85% | NCI-H322M lung 39.7% | HOP-62 NSCLC 33.7% | NCI-H460 lung 19.6% | A549/ATCC NSCLC 25.6% | 786-0 renal 18.4% | COLO 205 colon 65.9% | DU-145 prostate 50.7% | K-562 leukemia 22.4% | MALME-3M melanoma 57.8% | MDA-MB-231 breast 52.9% | RXF 393 renal 36.3% | SF-268 CNS 37.3% | SF-295 CNS 28.5% | SF-539 CNS 37.5% | UACC-257 melanoma 41.3%
active: M14 melanoma 8.7%

CCCCc1nc(Cl)c(C2CC(c3ccc(S(N)(=O)=O)cc3)=NN2c2cc(Cl)cc(Cl)c2)[nH]1 (stereo not given)
inactive: NCI-H23 lung 51.9% | NCI-H226 lung 39% | NCI-H322M lung 77.7% | HOP-62 NSCLC 61.8% | NCI-H460 lung 13.9% | A549/ATCC NSCLC 36.5% | 786-0 renal 53.6% | DU-145 prostate 70.8% | K-562 leukemia 16% | MALME-3M melanoma 65.3% | MDA-MB-231 breast 35.2% | RXF 393 renal 48.4% | SF-268 CNS 49.4% | SF-295 CNS 50.3% | SF-539 CNS 91.4% | UACC-257 melanoma 55.4% | M14 melanoma 18.7%

O=C(N/N=C/c1ccccc1O)c1ccncc1
inactive: NCI-H23 lung 70.9% | NCI-H226 lung 70.1% | NCI-H322M lung 51.2% | HOP-62 NSCLC 43% | NCI-H460 lung 25.7% | A549/ATCC NSCLC 53.6% | 786-0 renal 51.1% | DU-145 prostate 58.3% | K-562 leukemia 64.9% | MALME-3M melanoma 73.6% | MDA-MB-231 breast 62.8% | RXF 393 renal 80.7% | SF-268 CNS 48.3% | SF-295 CNS 54% | SF-539 CNS 70.8% | UACC-257 melanoma 60.7% | M14 melanoma 50.7%
